Data: PubChem BioAssay (Tox21)
Results filed as inconclusive are left out. Where a call stands in place of a potency, no number is given. The source made the active and inactive calls. Unless noted, calls follow the shape of the dose curve; as a rule, active = well fitted curve in the direction sought with a large enough effect in the repeat runs; inconclusive = weak or mixed curves; inactive = no such curve, though single readings can be large; an effect the other way counts as inactive or inconclusive.

Tested on: not listed separately
Test: qHTS assay to identify small molecule antagonists of the estrogen related receptor (ERR) signaling pathway - cell viability counter screen (AID 1224818)
Settings: ERR reporter cell line viability counter screen; series mostly up to 46.1 µM
Method in brief: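 Viability of ERR cells, CellTiter-Fluor fluorescence; 17.5 h compound exposure at 37 C, DMSO vehicle; 30 min reagent incubation at 37 C/5% CO2.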

Compound | outcome
c1ccc2c(c1)Nc1ccccc1S2 | inactive
O=C(O)c1nn(Cc2ccc(Cl)cc2Cl)c2ccccc12 | inactive
O=S(=O)(O)C(F)(F)C(F)(F)C(F)(F)C(F)(F)C(F)(F)C(F)(F)C(F)(F)C(F)(F)F | inactive

Tested on: not listed separately
Test: qHTS assay to identify small molecule antagonists of the estrogen related receptor (ERR) signaling pathway (AID 1224819;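 also: luminescence from an ERR-driven luciferase reporter measured with One-Glo reagent; nearly all actives have a fitted effect of over 50% in size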)
Settings: ERR reporter cell line, luciferase inhibition; series mostly up to 46.1 µM
Method in brief: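 Seed ERR cells 2,000/well; rest 6 h at 37 C/5% CO2; pin compounds in DMSO; incubate 18 h at 37 C; add One-Glo; wait 30 min at room temperature; measure luminescence.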

Compound | Potency
c1ccc2c(c1)Nc1ccccc1S2 | inactive
O=C(O)c1nn(Cc2ccc(Cl)cc2Cl)c2ccccc12 | inactive
O=S(=O)(O)C(F)(F)C(F)(F)C(F)(F)C(F)(F)C(F)(F)C(F)(F)C(F)(F)C(F)(F)F | inactive

Tested on: not listed separately
Test: qHTS assay to identify small molecule agonists of the estrogen related receptor (ERR) signaling pathway (AID 1224820)
Settings: ERR reporter cell line, luciferase agonist mode; series mostly up to 46.1 µM
Method in brief: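 Following a 6 h settling period, 2,000 ERR cells per well receive DMSO-dissolved compounds by pin tool and incubate 18 h at 37 C; agonist activity is scored from One-Glo luminescence read 30 min post-addition.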

Compound | outcome
c1ccc2c(c1)Nc1ccccc1S2 | inactive
O=C(O)c1nn(Cc2ccc(Cl)cc2Cl)c2ccccc12 | inactive
O=S(=O)(O)C(F)(F)C(F)(F)C(F)(F)C(F)(F)C(F)(F)C(F)(F)C(F)(F)C(F)(F)F | inactive

Tested on: estrogen-related receptor alpha (ERRalpha) with PGC-1alpha coactivator, human
Test: qHTS assay to identify small molecule antagonists of the estrogen related receptor signaling pathway with the pleiotropic PPARgamma coactivator (PGC) (AID 1224821; calls by dose curve;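 also: lower luminescence signal means antagonism of PGC/ERR signalling; nearly all actives have a fitted effect of over 50% in size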)
Settings: ERR/PGC reporter cell line, luciferase, antagonist mode; series mostly up to 46.1 µM
Method in brief: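 Screening used NTP's PGC/ERR cells, dosed via pin tool with compound in DMSO alongside positive and negative controls. After 18 h at 37 C, One-Glo reagent sat 30 min at room temperature before luminescence detection.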

Compound | Potency
c1ccc2c(c1)Nc1ccccc1S2 | inactive
O=C(O)c1nn(Cc2ccc(Cl)cc2Cl)c2ccccc12 | inactive
O=S(=O)(O)C(F)(F)C(F)(F)C(F)(F)C(F)(F)C(F)(F)C(F)(F)C(F)(F)C(F)(F)F | inactive

Tested on: not listed separately
Test: qHTS assay to identify small molecule antagonists of the estrogen related receptor signaling pathway with the pleiotropic PPARgamma coactivator (PGC) cell viability counter screen (AID 1224822)
Settings: ERR/PGC reporter cell line viability counter screen; series mostly up to 46.1 µM
Method in brief: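 17.5 h compound treatment of PGC/ERR cells at 37 C; readout CellTiter-Fluor fluorescence; run alongside the PGC/ERR antagonist screen to flag cytotoxic compounds.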

Compound | Potency
c1ccc2c(c1)Nc1ccccc1S2 | inactive
O=C(O)c1nn(Cc2ccc(Cl)cc2Cl)c2ccccc12 | inactive
O=S(=O)(O)C(F)(F)C(F)(F)C(F)(F)C(F)(F)C(F)(F)C(F)(F)C(F)(F)C(F)(F)F | inactive

Tested on: not listed separately
Test: qHTS assay to identify small molecule agonists of the estrogen related receptor signaling pathway with the pleiotropic PPARgamma coactivator (PGC) (AID 1224823)
Settings: ERR/PGC reporter cell line, luciferase agonist mode; series mostly up to 46.1 µM
Excerpt: National Center for Advancing Translational Sciences [NCATS]
NIH Chemical Genomics Center [NCGC]
U.S. Environmental Protection Agency [EPA]
National Institutes of Environmental Health Sciences [NIEHS]
National Toxicology Program [NTP]
Estrogen related receptors (ERRs), the first orphan nuclear receptors discovered, play an important role in the control of cellular energy metabolism. ERRs are required for high-energy production in response to the environmental challenges. The pleiotropic PPARgamma coactivator (PGC) is a major partner of ERR and a key regulator in energy homeostasis. Together they have been implicated in the etiology of metabolic disorders such as Type 2 diabetes and metabolic syndrome. ERR-alpha was also identified as an adverse marker for breast cancer progression; ERR-alpha-positive tumors have a poor prognosis. To screen and to identify environmental compounds that perturb the PGC/ERR signaling pathways could provide valuable information for potential therapeutic or preventive measures in the treatment of metabolic disease. For identifying PGC/ERR agonists, PGC/ERR cell line (provided by NTP) has been used to screen LOPAC library.
The PGC/ERR cells were dispensed at 2,000 cells/5 ul/well in 1536-well white plates using a Multidrop dispenser. After the assay plates were incubated at a 37 C/5% CO2 incubator for 6 hours, 23 nL of compounds dissolved in DMSO, positive and negative controls or DMSO only was transferred to the assay plate by a pin tool. The plates were incubated at 37 C for 18 hours. 4 ul/well of One-Glo reagent was added into the assay plates using a Flying Reagent Dispenser. After 30 min incubation at room temperature, the luminescence intensity in the plates was measured using a ViewLux plate reader.

Compound | outcome
c1ccc2c(c1)Nc1ccccc1S2 | inactive
O=C(O)c1nn(Cc2ccc(Cl)cc2Cl)c2ccccc12 | inactive
O=S(=O)(O)C(F)(F)C(F)(F)C(F)(F)C(F)(F)C(F)(F)C(F)(F)C(F)(F)C(F)(F)F | inactive
